The whole screen tested about 5,500 compounds, of which about 2,000 (36%) were called active. About 18% were inconclusive and are not listed. Cut-off read from the data, not from the text of the source: active = normalized growth mostly below about 0.91 (no sharp cut-off); inconclusive = no clear call, values can overlap the other calls; inactive = mostly above about 0.92. Some of the results follow.
Assay: chemical genetic growth profiling, strain panel (AID 1159580);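 note: tested at 20 µM; growth read once vehicle control cultures reached saturation at 30 °C; 1 = growth at the plate median or of vehicle wells; lower values mean less growth of the strain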
Conditions: growth OD

Measured: normalized growth

c1coc(CNc2ncnc3nc[nH]c23)c1
inactive: S. cerevisiae deletion strains, locus YJR075W, strain HOC1, active compounds read low 1 | S. cerevisiae deletion strains, locus YKL009W, strain mrt4, active compounds read low 1.03 | S. cerevisiae deletion strains, locus YKL068W, active compounds read low 0.979 | S. cerevisiae deletion strains, locus YKL085W, strain MDH1 (second series), active compounds read low 1.01 | S. cerevisiae deletion strains, locus YKL085W, strain MDH1, active compounds read low 1.01 | S. cerevisiae deletion strains, locus YKL160W, strain elf1, active compounds read low 1.02 | S. cerevisiae deletion strains, locus YKL190W, strain CNB1, active compounds read low 0.994 | S. cerevisiae deletion strains, locus YKR001C, strain vps1, active compounds read low 1 | S. cerevisiae deletion strains, locus YKR026C, strain gcn3, active compounds read low 0.999 | S. cerevisiae deletion strains, locus YKR091W, strain srl3, active compounds read low 0.994 | S. cerevisiae deletion strains, locus YLL001W, strain dnm1, active compounds read low 1.01 | S. cerevisiae deletion strains, locus YLL026W, active compounds read low 0.999 | S. cerevisiae deletion strains, locus YLL041C, strain sdh2, active compounds read low 0.997 | S. cerevisiae deletion strains, locus YLR027C, strain aat2, active compounds read low 1 | S. cerevisiae deletion strains, locus YLR039C, strain RIC1, active compounds read low 1.01 | S. cerevisiae deletion strains, locus YLR058C, strain SHM2, active compounds read low 1 | S. cerevisiae deletion strains, locus YLR102C, strain apc9, active compounds read low 0.989 | S. cerevisiae deletion strains, locus YLR113W, strain HOG1, active compounds read low 0.993 | S. cerevisiae deletion strains, locus YLR221C, strain rsa3, active compounds read low 0.975 | S. cerevisiae deletion strains, locus YLR258W, strain gsy2, active compounds read low 0.996 | S. cerevisiae deletion strains, locus YLR262C, strain YPT6 (second series), active compounds read low 0.977 | S. cerevisiae deletion strains, locus YLR262C, strain YPT6, active compounds read low 0.981 | S. cerevisiae deletion strains, locus YLR268W, strain sec22, active compounds read low 0.97 | S. cerevisiae deletion strains, locus YLR320W, strain mms22, active compounds read low 1 | S. cerevisiae deletion strains, locus YLR330W, strain CHS5, active compounds read low 0.994 | S. cerevisiae deletion strains, locus YLR342W, strain FKS1 (second series), active compounds read low 1.02 | S. cerevisiae deletion strains, locus YLR342W, strain FKS1, active compounds read low 1.01 | S. cerevisiae deletion strains, locus YLR357W, strain rsc2, active compounds read low 0.98 | S. cerevisiae deletion strains, locus YLR370C, strain arc18, active compounds read low 0.993 | S. cerevisiae deletion strains, locus YLR371W, strain rom2, active compounds read low 0.99 | S. cerevisiae deletion strains, locus YLR384C, strain iki3, active compounds read low 1 | S. cerevisiae deletion strains, locus YLR418C, strain cdc73, active compounds read low 1 | S. cerevisiae deletion strains, locus YML016C, strain PPZ1, active compounds read low 1 | S. cerevisiae deletion strains, locus YML032C, strain rad52, active compounds read low 0.993 | S. cerevisiae deletion strains, locus YML120C, strain ndi1, active compounds read low 0.992 | S. cerevisiae deletion strains, locus YML124C, strain tub3, active compounds read low 1 | S. cerevisiae deletion strains, locus YMR058W, strain fet3, active compounds read low 0.998 | S. cerevisiae deletion strains, locus YMR078C, strain ctf18, active compounds read low 0.994 | S. cerevisiae deletion strains, locus YMR125W, strain sto1, active compounds read low 0.974 | S. cerevisiae deletion strains, locus YMR129W, active compounds read low 0.988 | S. cerevisiae deletion strains, locus YMR205C, strain PFK2, active compounds read low 1 | S. cerevisiae deletion strains, locus YMR223W, strain ubp8, active compounds read low 1.02 | S. cerevisiae deletion strains, locus YMR231W, strain pep5, active compounds read low 0.991 | S. cerevisiae deletion strains, locus YMR263W, strain SAP30, active compounds read low 0.986 | S. cerevisiae deletion strains, locus YMR307W, strain GAS1, active compounds read low 1.11 | S. cerevisiae deletion strains, locus YNL067W, strain RPL9B, active compounds read low 0.983 | S. cerevisiae deletion strains, locus YNL071W, strain lat1, active compounds read low 0.999 | S. cerevisiae deletion strains, locus YNL128W, strain TEP1, active compounds read low 0.99 | S. cerevisiae deletion strains, locus YNL153C, strain GIM3, active compounds read low 0.991 | S. cerevisiae deletion strains, locus YNL183C, strain NPR1, active compounds read low 0.914 | S. cerevisiae deletion strains, locus YNL209W, strain ssb2, active compounds read low 0.986 | S. cerevisiae deletion strains, locus YNL233W, strain BNI4, active compounds read low 1.01 | S. cerevisiae deletion strains, locus YNL248C, strain rpa49, active compounds read low 0.989 | S. cerevisiae deletion strains, locus YNL250W, strain rad50, active compounds read low 0.995 | S. cerevisiae deletion strains, locus YNL271C, strain bni1, active compounds read low 0.988 | S. cerevisiae deletion strains, locus YNL298W, strain CLA4, active compounds read low 1 | S. cerevisiae deletion strains, locus YNL307C, strain MCK1, active compounds read low 0.995 | S. cerevisiae deletion strains, locus YNL322C, strain KRE1 (second series), active compounds read low 0.992 | S. cerevisiae deletion strains, locus YNL322C, strain KRE1, active compounds read low 0.987 | S. cerevisiae deletion strains, locus YNR049C, strain mso1, active compounds read low 0.999 | S. cerevisiae deletion strains, locus YNR052C, strain pop2, active compounds read low 0.993 | S. cerevisiae deletion strains, locus YOL006C, strain TOP1, active compounds read low 0.981 | S. cerevisiae deletion strains, locus YOL012C, strain htz1 0.989 | S. cerevisiae deletion strains, locus YOL147C, strain pex11, active compounds read low 0.999 | S. cerevisiae deletion strains, locus YOR001W, strain rrp6, active compounds read low 1.01 | S. cerevisiae deletion strains, locus YOR061W, strain CKA2, active compounds read low 1 | S. cerevisiae deletion strains, locus YOR069W, strain VPS5, active compounds read low 1 | S. cerevisiae deletion strains, locus YOR070C, strain gyp1, active compounds read low 1 | S. cerevisiae deletion strains, locus YOR080W, strain dia2, active compounds read low 0.995 | S. cerevisiae deletion strains, locus YOR083W, strain WHI5, active compounds read low 1 | S. cerevisiae deletion strains, locus YOR106W, strain vam3, active compounds read low 1 | S. cerevisiae deletion strains, locus YOR136W, strain idh2, active compounds read low 0.996 | S. cerevisiae deletion strains, locus YOR144C, strain elg1, active compounds read low 0.99 | S. cerevisiae deletion strains, locus YOR184W, strain ser1, active compounds read low 0.997 | S. cerevisiae deletion strains, locus YOR231W, strain MKK1, active compounds read low 0.998 | S. cerevisiae deletion strains, locus YOR265W, strain rbl2, active compounds read low 0.996 | S. cerevisiae deletion strains, locus YOR270C, strain vph1, active compounds read low 0.99 | S. cerevisiae deletion strains, locus YOR290C, strain snf2, active compounds read low 0.991 | S. cerevisiae deletion strains, locus YOR316C, strain cot1, active compounds read low 0.989 | S. cerevisiae deletion strains, locus YPL051W, strain arl3, active compounds read low 0.996 | S. cerevisiae deletion strains, locus YPL055C, strain LGE1, active compounds read low 0.978 | S. cerevisiae deletion strains, locus YPL078C, strain atp4, active compounds read low 1.01 | S. cerevisiae deletion strains, locus YPL106C, strain sse1, active compounds read low 0.995 | S. cerevisiae deletion strains, locus YPL240C, strain hsp82, active compounds read low 1.02 | S. cerevisiae deletion strains, locus YPL241C, strain CIN2, active compounds read low 1 | S. cerevisiae deletion strains, locus YPL256C, strain CLN2, active compounds read low 0.965 | S. cerevisiae deletion strains, locus YPR119W, strain clb2, active compounds read low 0.999 | S. cerevisiae deletion strains, locus YPR141C, strain kar3, active compounds read low 0.981 | S. cerevisiae deletion strains, locus YPR163C, strain tif3, active compounds read low 1 | S. cerevisiae deletion strains, locus YPR167C, strain met16, active compounds read low 0.99 | S. cerevisiae deletion strains, strain wtn01, active compounds read low 0.986 | S. cerevisiae strains, strain wild type, active compounds read low 0.999
